Assay results: PubChem BioAssay
Calls of active or inactive are those of the source.

Legend:
[1] = target: Albumin (Bos taurus) (UniProt P02769); test: bovine serum albumin binders on microarray, profiling panel, artefact control for SMM control protein annotation, biochemical, small-molecule microarray, Alexa647 label, 635/667 nm fluorescence (AID 1118); conditions: BSA-A647 binding, fluorescence 635 nm, higher = more signal;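 note: score merges 667 nm emission intensity and signal-to-noise per printed compound spot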
Albumin (Bos taurus), sequence (P02769 whole entry, looked up): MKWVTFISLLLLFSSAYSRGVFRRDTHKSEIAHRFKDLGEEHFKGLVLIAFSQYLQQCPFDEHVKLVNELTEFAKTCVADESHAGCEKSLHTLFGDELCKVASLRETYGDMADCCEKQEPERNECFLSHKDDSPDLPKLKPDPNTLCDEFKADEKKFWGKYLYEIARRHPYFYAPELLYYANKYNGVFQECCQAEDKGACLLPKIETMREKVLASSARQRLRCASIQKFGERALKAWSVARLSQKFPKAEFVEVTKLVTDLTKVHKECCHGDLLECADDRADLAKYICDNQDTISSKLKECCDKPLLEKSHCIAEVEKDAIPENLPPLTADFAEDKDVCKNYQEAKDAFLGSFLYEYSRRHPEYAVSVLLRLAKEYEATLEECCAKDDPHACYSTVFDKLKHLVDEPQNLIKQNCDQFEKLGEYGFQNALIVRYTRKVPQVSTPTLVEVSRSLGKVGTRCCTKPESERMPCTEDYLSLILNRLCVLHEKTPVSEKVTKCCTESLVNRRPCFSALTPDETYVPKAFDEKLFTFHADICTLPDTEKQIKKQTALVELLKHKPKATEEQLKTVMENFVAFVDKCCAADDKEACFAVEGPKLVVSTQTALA

[2] = small-molecule microarray binders of probe aXIP, primary screen, biochemical, NeuroSMM set, 635/667 nm fluorescence (AID 1119); conditions: higher = more signal, called active from +8 up or from −8 down;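 note: probe is the protein aXip251-270 applied at 1 µg/mL to compound-printed slides; binding of probe to printed compounds measured as 667 nm fluorescence plus signal to noise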
[3] = small-molecule binders of probe aNOTCH3, primary screen, biochemical, small-molecule microarray, 635/667 nm fluorescence (AID 1120); conditions: higher = more signal;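 note: probe is a biotin-tagged antibody raised against NOTCH3 rather than NOTCH3 protein; score merges spot fluorescence near 667 nm with spot signal to noise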
[4] = small-molecule binders of probe aNOTCH2, primary screen, biochemical, small-molecule microarray, 635/667 nm fluorescence (AID 1121); conditions: higher = more signal;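 note: score merges feature fluorescence read at 667 nm with its signal to noise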
[5] = target: Carbonic anhydrase 2 (Homo sapiens) (UniProt P00918); test: CAII small-molecule binders, profiling panel, biochemical, small-molecule microarray, Alexa647-labelled CAII (AID 1122); conditions: CAII-A647 binding fluorescence, higher = more signal
[6] = COS7 lysate on small-molecule microarray, probe aHis, 635 nm (AID 1123); conditions: COS7 cell lysate, fluorescence, higher = more signal;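 note: z-score combines 667nm fluorescence intensity with signal-to-noise per printed compound spot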
[7] = compound binding in COS7 lysate, probe aLAP1, primary screen, cell lysate, small-molecule microarray (AID 1124); conditions: probe aLAP1, fluorescence, higher = more signal;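 note: lysate comes from COS7 cells expressing LAP1 and is applied at 0.3 µg/mL; score merges spot fluorescence near 667 nm with signal-to-noise over triplicate slides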
[8] = system: Sam68 (KHDRBS1); test: Sam68 small-molecule binders, primary screen, biochemical, small-molecule microarray, 635 nm fluorescence (AID 1125); conditions: small-molecule microarray binding, higher = more signal;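 note: score merges 667 nm channel intensity with signal to noise over triplicate slides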
[9] = system: Chordin-like protein 2 (CHRDL2); test: CHRDL2 small-molecule binders, primary screen, biochemical, small-molecule microarray, 635 nm fluorescence (AID 1126); conditions: small-molecule microarray binding, fluorescence 635 nm; higher = more signal;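 note: printed compound slides probed with Chrdl2 protein at 4 µg/mL for 1 h at 4 C; score merges 667 nm emission intensity with signal to noise over three replicate slides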
[10] = target: Concanavalin-A (Canavalia ensiformis) (UniProt P02866); test: ConA small-molecule binders, primary screen, artefact control for SMM control protein annotation, biochemical, small-molecule microarray, Alexa647 label, 635 nm (AID 1127); conditions: ConA-A647 binding fluorescence, higher = more signal;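 note: z combines 667 nm emission intensity with signal-to-noise across three replicate slides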
Concanavalin-A (Canavalia ensiformis), sequence (P02866 whole entry, looked up): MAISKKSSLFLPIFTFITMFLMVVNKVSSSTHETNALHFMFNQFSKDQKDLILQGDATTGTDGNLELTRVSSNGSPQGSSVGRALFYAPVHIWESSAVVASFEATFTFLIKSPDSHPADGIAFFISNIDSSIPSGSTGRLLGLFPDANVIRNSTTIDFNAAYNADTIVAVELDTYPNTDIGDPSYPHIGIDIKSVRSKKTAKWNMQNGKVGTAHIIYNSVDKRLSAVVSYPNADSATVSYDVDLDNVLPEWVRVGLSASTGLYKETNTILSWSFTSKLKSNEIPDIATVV

[11] = anti-His antibody binders, primary screen, artefact control for SMM control protein annotation, biochemical, small-molecule microarray, 635 nm fluorescence (AID 1128); conditions: anti-His Alexa647 antibody binding, higher = more signal;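 note: score merges feature fluorescence with signal-to-noise for each printed compound spot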
[12] = system: Human papillomavirus type 1a E7 protein (residues 1-88); test: HPV1a E7 small-molecule binders, primary screen, biochemical, small-molecule microarray, residues 1-88, 635 nm (AID 1129); conditions: small-molecule microarray binding, fluorescence 635 nm; higher = more signal
[13] = target: Focal adhesion kinase 1 (Homo sapiens) (UniProt Q05397); test: small-molecule microarray binders of FAK, primary screen, biochemical, 635/667 nm fluorescence, BSA, DTT (AID 1130); conditions: PTK2 binding, 635 nm fluorescence, higher = more signal;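 note: composite of spot emission at 667 nm and signal to noise over triplicate slides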
Focal adhesion kinase 1 (Homo sapiens), sequence (Q05397 whole entry, looked up): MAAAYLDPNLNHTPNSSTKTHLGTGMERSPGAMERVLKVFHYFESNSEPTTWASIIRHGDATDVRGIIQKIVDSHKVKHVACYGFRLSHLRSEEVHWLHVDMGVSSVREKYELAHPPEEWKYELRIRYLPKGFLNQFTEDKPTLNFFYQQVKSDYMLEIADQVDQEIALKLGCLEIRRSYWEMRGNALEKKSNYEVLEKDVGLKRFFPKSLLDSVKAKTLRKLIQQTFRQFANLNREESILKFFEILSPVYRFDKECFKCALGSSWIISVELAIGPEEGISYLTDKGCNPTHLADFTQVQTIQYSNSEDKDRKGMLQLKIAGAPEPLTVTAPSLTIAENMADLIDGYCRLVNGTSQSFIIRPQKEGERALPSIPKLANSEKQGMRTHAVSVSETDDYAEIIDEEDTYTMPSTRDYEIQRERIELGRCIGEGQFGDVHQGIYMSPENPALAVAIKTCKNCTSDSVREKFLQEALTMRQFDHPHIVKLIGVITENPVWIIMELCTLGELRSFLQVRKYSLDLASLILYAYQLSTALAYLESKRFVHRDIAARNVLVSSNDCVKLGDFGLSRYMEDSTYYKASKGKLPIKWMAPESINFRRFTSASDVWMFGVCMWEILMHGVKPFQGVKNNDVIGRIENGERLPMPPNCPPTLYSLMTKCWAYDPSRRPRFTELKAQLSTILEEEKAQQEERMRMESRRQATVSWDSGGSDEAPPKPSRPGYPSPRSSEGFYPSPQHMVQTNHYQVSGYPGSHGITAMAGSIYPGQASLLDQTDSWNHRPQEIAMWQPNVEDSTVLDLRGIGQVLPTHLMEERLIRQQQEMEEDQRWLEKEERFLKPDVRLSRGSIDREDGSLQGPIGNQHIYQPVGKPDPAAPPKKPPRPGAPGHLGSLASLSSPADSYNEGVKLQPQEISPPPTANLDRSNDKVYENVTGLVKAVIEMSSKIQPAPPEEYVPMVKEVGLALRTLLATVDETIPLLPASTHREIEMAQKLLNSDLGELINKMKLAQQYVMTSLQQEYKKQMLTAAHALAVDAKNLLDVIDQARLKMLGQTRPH

[14] = system: Fibrinogen (Alexa647-labelled); test: fibrinogen binders on compound microarrays, profiling panel, artefact control for SMM control-protein annotation, biochemical, small-molecule microarray, 635/667 nm fluorescence (AID 1131); conditions: fibrinogen-A647 binding fluorescence, higher = more signal;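 note: z-score merges 667 nm fluorescence with per-spot signal-to-noise over triplicate slides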
[15] = target: Follistatin (Homo sapiens) (UniProt P19883); test: follistatin binders on small-molecule microarrays, primary screen, biochemical, small-molecule microarray, 635/667 nm fluorescence (AID 1132); conditions: FST binding, 635 nm fluorescence, higher = more signal
Follistatin (Homo sapiens), sequence (P19883 whole entry, looked up): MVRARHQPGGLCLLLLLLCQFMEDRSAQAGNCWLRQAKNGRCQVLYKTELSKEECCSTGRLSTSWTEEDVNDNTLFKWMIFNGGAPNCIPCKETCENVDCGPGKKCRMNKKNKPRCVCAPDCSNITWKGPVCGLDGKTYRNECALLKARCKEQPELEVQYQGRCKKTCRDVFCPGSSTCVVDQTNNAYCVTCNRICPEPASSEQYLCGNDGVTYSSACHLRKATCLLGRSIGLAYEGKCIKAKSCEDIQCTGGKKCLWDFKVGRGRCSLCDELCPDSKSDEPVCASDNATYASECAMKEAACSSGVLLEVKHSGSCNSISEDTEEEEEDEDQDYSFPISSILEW

[16] = target: Fibroblast growth factor 2 (Homo sapiens) (UniProt P09038); test: FGF2 binders on small-molecule microarrays, primary screen, biochemical, small-molecule microarray, 635/667 nm fluorescence (AID 1133); conditions: small-molecule microarray binding, FGF2, fluorescence 635/667; higher = more signal
Fibroblast growth factor 2 (Homo sapiens), sequence (P09038 whole entry, looked up): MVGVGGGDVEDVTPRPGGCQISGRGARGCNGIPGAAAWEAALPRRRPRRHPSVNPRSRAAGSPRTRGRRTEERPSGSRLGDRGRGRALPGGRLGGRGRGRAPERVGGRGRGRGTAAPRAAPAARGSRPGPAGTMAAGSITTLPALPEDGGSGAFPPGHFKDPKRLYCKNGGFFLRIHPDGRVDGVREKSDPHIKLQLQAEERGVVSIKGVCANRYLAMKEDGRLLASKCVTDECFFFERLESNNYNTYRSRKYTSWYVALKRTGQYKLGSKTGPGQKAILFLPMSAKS

[17] = mitochondrial membrane potential change in A549 cells, profiling panel, cell-based, JC-1 fluorescence, basal, 24 h, 100 nL (AID 1138); conditions: higher = more signal;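 note: A549 lung adenocarcinoma cells under basal conditions with no added stimulus; test concentration not given here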
[18] = system: Lefty1; test: Lefty1 binders on small-molecule microarrays, primary screen, biochemical, small-molecule microarray, 635/667 nm fluorescence (AID 1139); conditions: small-molecule microarray binding, fluorescence 635/667; higher = more signal
[19] = system: wheat germ agglutinin (Triticum aestivum), Alexa647-labelled; test: wheat germ agglutinin binders on compound microarrays, profiling panel, artefact control for SMM control-protein annotation, biochemical, small-molecule microarray, 635/667 nm fluorescence (AID 1140); conditions: WGA-A647 binding, 635 nm fluorescence, higher = more signal;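 note: score merges 667 nm feature emission with signal to noise over triplicate slides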
[20] = target: Luciferin 4-monooxygenase (Photinus pyralis) (UniProt P08659); test: firefly luciferase enzyme inhibitors, primary screen, biochemical, luminescence, purified enzyme, 2006 set (AID 1141); conditions: SteadyGlo luminescence, 30 min, higher = more signal, called active from +8 up or from −8 down;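 note: cell-free assay with purified firefly luciferase at 100 ng per well in PBS; test concentration not given here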
Luciferin 4-monooxygenase (Photinus pyralis), sequence (P08659 whole entry, looked up): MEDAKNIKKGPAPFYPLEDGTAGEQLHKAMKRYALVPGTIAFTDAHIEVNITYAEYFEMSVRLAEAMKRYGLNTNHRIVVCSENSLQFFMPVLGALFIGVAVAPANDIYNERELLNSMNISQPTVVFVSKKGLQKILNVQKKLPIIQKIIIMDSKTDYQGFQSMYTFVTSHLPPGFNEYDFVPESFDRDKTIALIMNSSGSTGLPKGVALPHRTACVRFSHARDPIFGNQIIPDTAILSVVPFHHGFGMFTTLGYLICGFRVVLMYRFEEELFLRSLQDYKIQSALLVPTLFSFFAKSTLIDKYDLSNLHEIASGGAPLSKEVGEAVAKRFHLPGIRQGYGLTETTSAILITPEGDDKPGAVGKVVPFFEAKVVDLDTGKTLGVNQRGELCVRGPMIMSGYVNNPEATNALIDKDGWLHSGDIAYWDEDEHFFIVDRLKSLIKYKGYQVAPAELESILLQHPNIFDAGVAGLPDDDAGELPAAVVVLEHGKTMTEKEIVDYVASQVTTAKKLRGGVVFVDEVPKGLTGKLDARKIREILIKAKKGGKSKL

Compound	composite z-score [1]	composite Z-score [2]	composite z-score [3]	composite z-score [4]	composite z-score [5]	composite z-score [6]	composite z-score [7]	composite z-score [8]	composite z-score [9]	composite z-score [10]	composite z-score [11]	composite z-score [12]	composite z-score [13]	composite z-score [14]	composite z-score [15]	composite z-score [16]	z-score [17]	composite z-score [18]	composite z-score [19]	z-score [20]
CC(C)C(CO)N1C(=O)[C@@H]2[C@H]3C(=O)OCC=C[C@H]3OC23C=CCN(Cc2ccccc2)C(=O)[C@@H]13 (stereo not given in full)	-1.27	-0.0662 (inactive)	0.271	-0.154	0.833	-0.635	-0.733	-0.69	-1.02	-2.22	-1.88	-1.62	-0.778	-1.48	-0.317	-0.392	0.792	-0.375	-1.06	-0.511 (inactive)
C=CCNC(=O)[C@@H]1[C@H]2C(=O)O[C@H](c3ccccc3)[C@H](c3ccccc3)N2[C@H](c2ccc(O)cc2)[C@@]12C(=O)N(C(=O)OCCOC)c1ccc(C#Cc3ccc(OC)cc3)cc12	-0.0706	0.574 (inactive)	0.13	0.0406	0.484	1.46	0.478	1.32	0.455	1.12	0.539	1.13	1.68	0.8	0.949	0.915	-0.0671	0.544	1.06	-1.23 (inactive)
O=C1O[C@H](c2ccccc2)[C@H](c2ccccc2)N2[C@H]1[C@@H](C(=O)Nc1nc3ccccc3s1)[C@]1(C(=O)Nc3ccc(C#CCCO)cc31)[C@H]2c1ccccc1OCCO	0.596	0.231 (inactive)	0.0695	-0.0155	0.671	2.43	0.849	1.31	-0.0204	1.18	1.42	1.2	0.705	0.89	1.09	0.479	-1.93	0.287	1.3	-1.14 (inactive)
COC(=O)C1=CC(CCCO)=CC(C2CC2)N(Cc2cc3c(cc2Br)OCO3)C=C1C(=O)OC (stereo not given)	1.01	0.305 (inactive)	0.102	0.0247	0.92	2.44	1.65	1.3	-0.547	1.07	2.68	0.86	0.149	0.931	-0.107	-0.3	1.27	-0.648	1.4	-1.24 (inactive)
C=C(COC)C(=O)CC[C@H](OC(=O)c1ccccc1-c1ccccc1C(=O)O)c1ccccc1OCCO	-0.714	1.42 (inactive)	-0.0881	-0.126	0.59	0.125	0.283	0.452	-0.0006	0.7	-0.307	0.536	-0.203	-0.591	0.905	0.855	0.904	0.655	-0.179	-3.05 (inactive)
